Our source for the inhibition values is PubChem BioAssay AID1063 (University of Pittsburgh Molecular Library Screening Center, 2008).

In all, about 200,000 compounds went through this assay and about 18,000 (9%) were called active. Cut-off read from the data, not from the text of the source: active = inhibition above about 50%; inactive = the rest. This excerpt belongs to a sample that is enriched for actives.

The nature of the experiment: Leishmania major promastigote growth inhibition, primary screen (AID 1063).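 Note: promastigotes grown with compound for 44 hours at 28 °C.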 Conditions: Leishmania major promastigotes, resazurin fluorescence viability; at 10 µM; active compounds read high. A general note: Resazurin is reduced to fluorescent resorufin, in cell work by metabolically active cells.
A word on the inhibition: it is the drop in the measured response relative to a control, in per cent. For the compound `O=C(c1cccc(S(=O)(=O)N2CCCC2)c1)N(Cc1ccco1)C1CCS(=O)(=O)C1` (stereo not given), the inhibition was -2.42% (inactive).
As for `COc1ccc(C2C(C(=O)Nc3ccccc3OC)=C(C)Nc3nnnn32)c(OC)c1` (stereo not given), the figure is 15.1% (inactive).
With `Cc1ccc(N(Cc2cc3ccccc3[nH]c2=O)C(=O)c2cccs2)cc1`, the inhibition was 75.4% (active).
`CCCOc1ccc(C(=O)C(CCC(CNCC)C(=O)c2ccc(OCCC)cc2)CNCC)cc1` (stereo not given): the inhibition is 100% (active).
`CC(=O)Nc1ccc(Nc2c3ccccc3nc3ccccc23)cc1`: the inhibition is 101% (active).
As for `CCCCN(C(=O)/C=C/c1ccco1)c1c(N)n(CC(C)C)c(=O)[nH]c1=O`, the figure is -4.4% (inactive); as for `O=C(Nc1ccc(S(=O)(=O)Nc2ncccn2)cc1)c1cncc(Br)c1`, -5.97% (inactive); as for `CCN(CC(=O)NCCc1ccccc1)S(=O)(=O)c1ccccc1`, 5.3% (inactive).
With `O=c1cc(CO)oc(C(Nc2cccc(C(F)(F)F)c2)c2ccccn2)c1O` (stereo not given), the inhibition is 2.74% (inactive).
The value for `CCn1c(CNC(=O)c2ccco2)nnc1SCC(=O)Nc1cccc(F)c1` was -1.95% (inactive).
The value for `COc1ccc(CCn2c(=N)c(C(=O)NCc3ccco3)cc3c(=O)n4cccc(C)c4nc32)cc1` was 67.1% (active); that for `Cc1c(Cc2ccccc2)c(=O)oc2cc(OCC(N)=O)ccc12` was -6.96% (inactive).
The value for `COc1cc(CC(=O)NCc2cccs2)cc(OC)c1OC` was -3.33% (inactive).
Consider `O=C(COC(=O)c1ccccn1)Nc1cccc2ccccc12`, for which the inhibition is -8.4% (inactive).
The value for `CCOC(=O)c1cnc2c(c(C)nn2CC)c1Cl` was 6% (inactive); that for `O=C(Nc1cccc(NC(=O)N2CCN(c3ccccc3)CC2)c1)N1CCN(c2ccccc2)CC1` was 35.8% (inactive).
As for `O=C(C1CCCN1S(=O)(=O)c1ccc(Br)cc1)N1CCOCC1` (stereo not given), the figure is 1.18% (inactive); as for `COc1ccc(C2=NN(c3ccccc3)C(c3cccs3)C2)cc1` (stereo not given), 44.3% (inactive); as for `CN(C(=O)COc1ncnc2c1cnn2-c1ccccc1)C1CCCCC1`, 0.81% (inactive).
For `Cc1ccc(-c2noc(CN3CCN(Cc4ccccc4)CC3)n2)cc1`, the inhibition was 52.1% (active).
On to `CN(C)CCOc1cccc(Br)c1`, for which the inhibition was -3.33% (inactive).
The value for `Brc1ccc(CSc2ccc(-c3ccco3)nn2)cc1` was 2% (inactive); that for `Cc1n[nH]c(=O)n1-c1ccc(C(C)C)cc1` was -3.84% (inactive).
In the case of `O=C(NNC(=O)C1C2CCC(C2)C1C(=O)O)c1ccc(Cl)cc1` (stereo not given), the inhibition is -5.41% (inactive).
As for `Cc1ccc(NC(=O)C2(N3CCC3=O)CCCCC2)cc1`, the figure is -5.4% (inactive); as for `COc1ccc(/C=N/NC(=O)c2ccc(Cl)cc2)cc1COC(C)=O`, -8.12% (inactive).
The value for `Cc1nnc(-c2ccc(Oc3ccc(C)c(C)c3)c([N+](=O)[O-])c2)o1` was 64.6% (active).
With `O=C(c1ccncc1)N1CCN(c2ccc3ccccc3n2)CC1`, the inhibition is -1.56% (inactive).
As for `O=C(Nc1cccc(-c2nc3ncccc3o2)c1)c1ccco1`, the inhibition was 100% (active).
The value for `O=C(Nn1cnnc1)c1ccc([N+](=O)[O-])cc1` was -11.1% (inactive).
The value for `Cc1cc2nc(C(F)(F)F)cc(-c3cccs3)n2n1` was 2.4% (inactive); that for `CCc1cc(CNC(=O)CC2C(=O)NCCN2CC2CCCCC2)on1` (stereo not given) was -6.55% (inactive); that for `O=C(Cc1ccccc1)N1CCN(S(=O)(=O)c2ccc([N+](=O)[O-])cc2)CC1` was 5.24% (inactive).
For `NC(=O)C1CCN(C(=O)COc2cccc3cccnc23)CC1`, the inhibition was -6.58% (inactive).
The value for `CCc1n[nH]c(=S)n1/N=C/c1c[nH]c2ccc(Br)cc12` was 11.7% (inactive); that for `COc1cccc2c(=O)n(CC(=O)N3CCCCCC3)ccc12` was -6.35% (inactive).
Consider `CSc1ccc(/C=N\NC(=O)COc2ccc(Cl)cc2Br)cc1`, for which the inhibition is -9.17% (inactive).
The value for `Cc1ccc(-c2nnc(SCC(=O)N/N=C/c3cccs3)n2-c2ccc(C)cc2)cc1` was 32% (inactive); that for `Cc1cc(-c2n[nH]c(=S)n2/N=C/C(Br)=C/c2ccccc2)n[nH]1` was 88.5% (active); that for `CN(C)S(=O)(=O)Oc1ccccc1C(=O)Nc1ccccc1Cl` was 3.48% (inactive).
The value for `c1csc(-c2nnc(COc3ccc4c(c3)OCO4)o2)c1` was 5.84% (inactive).
As for `CCCn1nc(C(=O)N2CCCc3ccccc32)c2ccccc2c1=O`, the figure is 26.1% (inactive); as for `O=C(NC1CCCCC1)c1cc([N+](=O)[O-])ccc1N1CCOCC1`, -6.49% (inactive).
Turning to `Cc1cc(C)cc(NC(=O)COC(=O)c2cc(C)oc2C)c1`, the inhibition is -1.77% (inactive).
As for `CCCN(CCC)CCNC(=O)c1cc2c(C)nc3ccccc3c2o1`, the figure is 56.9% (active); as for `O=C(CNCc1ccco1)Nc1cc(S(=O)(=O)N2CCOCC2)ccc1N1CCCC1`, -1.86% (inactive); as for `CC(C)(C)c1ccc(/C=C/C(=O)NC2CCS(=O)(=O)C2)cc1` (stereo not given), 0.12% (inactive).
The value for `CC(NC(=O)c1cc(-c2ccccc2)on1)c1ccccc1` (stereo not given) was -7.18% (inactive).
On to `CCCCCCC(=O)Nc1nc(C)c(-c2csc(Nc3cc(Cl)ccc3OC)n2)s1`, for which the inhibition is 56.5% (active).
The value for `COc1ccc(/C=N/NC(=O)Nc2ccc3nsnc3c2)c(OC)c1` was -1.6% (inactive); that for `COc1cc(C(=O)N2C(=O)c3cccc(N)c3C2=O)cc(OC)c1OC` was -3.21% (inactive).
The value for `O=C(CSc1nnc(C2CC2)n1Cc1ccccc1)Nc1cccnc1Cl` was 3.75% (inactive); that for `COc1ccc(OC)c(Cc2nnc(CCC(=O)NC3CCCC3)o2)c1` was -0.8% (inactive).
For the compound `Cc1ccc(SC(C)C(=O)NCc2ccc(F)cc2)cc1` (stereo not given), the inhibition is -1.71% (inactive).
Turning to `CNC(=S)N/N=C/c1ccc(OCc2ccccc2)c(Br)c1`, the inhibition was 1.78% (inactive).
As for `Cc1ccccc1-c1nc(C#N)c(NCc2ccco2)o1`, the figure is -3.77% (inactive).
As for `CC1=CC(C)(C)Nc2ccc(OC(=O)C(Cc3ccccc3)N3C(=O)C4CCCCC4C3=O)cc21` (stereo not given), the figure is 65.6% (active); as for `C/C(N)=C(/C#N)C(=O)COC(=O)c1cc(-c2ccc(C)cc2)nc2ccccc12`, 18.1% (inactive).
The value for `CCC(=O)c1ccc(OCC(O)Cn2nc(C)c(C(C)=O)c2C)cc1` (stereo not given) was -1.66% (inactive); that for `COC(=O)Cc1c(O)ccn(Cc2cccc(C(F)(F)F)c2)c1=O` was -15.9% (inactive).
`CCCc1[nH]nc2c1C(c1c(C)nn(-c3ccccc3)c1Cl)C(C#N)=C(N)O2` (stereo not given): the inhibition was 8.77% (inactive).
The value for `O=Cc1ccc(OCc2cn3ccccc3n2)cc1` was -8.44% (inactive).
Regarding `CCOC(=O)N1CCN(Cc2nc(Cc3cccc(C(F)(F)F)c3)no2)CC1`, the inhibition was 4.8% (inactive).
As for `CCN(CCCCOC(=O)c1ccc(OC)c(OC)c1)C(C)Cc1ccc(OC)cc1` (stereo not given), the figure is 100% (active); as for `CC(=O)c1ccc(NC(=O)N[C@@H](Cc2ccccc2)C(=O)O)cc1`, -5.12% (inactive); as for `O=C(Cc1ccccc1)NC(=S)Nc1ccc(N2CCCCC2)cc1`, -9.12% (inactive).
Consider `Cc1cc(C)c2c(n1)nn1c(N3CCOCC3)cc(C)nc21`, for which the inhibition was 4.53% (inactive).
The value for `Cc1ccc(C)c(NC(=O)CSc2nc3c(oc4ccccc43)c(=O)n2-c2ccccc2)c1` was 97.7% (active); that for `CCC(=O)NC(=S)Nc1ccc(NC(=O)c2ccco2)c(Cl)c1` was -3.46% (inactive); that for `COc1ccc(C2(CNC(=O)Cc3ccc(OC)c(OC)c3)CCCC2)cc1` was 0.15% (inactive).
As for `OCCNCCOc1ccc(Cl)c(Cl)c1`, the figure is 78.9% (active); as for `CCn1ccnc1CN(C)Cc1nc(-c2ccc3c(c2)OCO3)no1`, 1.95% (inactive); as for `CCn1c(COc2c(C)cccc2C)nnc1SCc1nc2ccccc2c(=O)[nH]1`, 4.15% (inactive).
As for `O=C(Cc1cccs1)N1CCCC(c2nc(-c3ccc(S(=O)(=O)N4CCCC4)cc3)no2)C1` (stereo not given), the figure is 95.1% (active); as for `COc1ccccc1CNCc1cccs1`, 7.82% (inactive); as for `CCOC(=O)c1[nH]cnc1C(=O)Nc1ccccc1C`, 4.69% (inactive).
Regarding `CCCCN(C(=O)COc1ccc(NC(C)=O)cc1)C1CCS(=O)(=O)C1` (stereo not given), the inhibition was -9.97% (inactive).
The value for `CCc1ccc(NC(=O)C(=O)N/N=C(\C)CC(=O)NCCOC)cc1` was -2.29% (inactive); that for `COc1ccc(NC(=O)/C(Cl)=C(/Cl)S(=O)Cc2ccc(C)cc2)cn1` (stereo not given) was 101% (active); that for `COc1ccc(-c2nn(-c3ccccc3)cc2/C=C\C(=O)N2CCOCC2)cc1[N+](=O)[O-]` was 12.4% (inactive).
The value for `CCN(CC)c1ccc(/C=N/Nc2nc(C)cc(=O)[nH]2)cc1` was -1.36% (inactive); that for `Cc1ccc(-c2cn3cc([N+](=O)[O-])ccc3n2)cc1` was 6.77% (inactive).
As for `CCN(CC)CCOc1ccc2c(c1)C(=NNC(=O)c1ccccn1)c1cc(OCCN(CC)CC)ccc1-2`, the figure is 101% (active).
Consider `O=C(c1ccccc1)N1CCN(C(=O)N2CCCCC2)CC1`, for which the inhibition is 27.4% (inactive).
The value for `Cc1cccc(CN2CCN(Cc3cnn(-c4ccccc4F)c3)CC2CCO)n1` (stereo not given) was 3.31% (inactive).
Take `O=C(Nc1nc(-c2cccnc2)cs1)c1ccccc1F`: the inhibition is -2.37% (inactive).
As to `O=C(CN1C(=O)/C(=C\c2ccccc2F)SC1=S)Nc1nc2ccccc2s1`, the inhibition is -3.34% (inactive).
As for `CCOc1ccc(Nc2nc(Cl)nc(N3CCN(c4ccc(OC)cc4)CC3)n2)cc1`, the figure is 53% (active); as for `O=C(Cc1c(F)cccc1Cl)Nc1ncc([N+](=O)[O-])s1`, 15.8% (inactive); as for `CCCCCC(=O)Nc1ccc(-c2cn3cccnc3n2)cc1`, -7.19% (inactive).
Consider `CC1CC(C)(C)NC(=S)N1CCC(=O)N1CCN(Cc2ccccc2)CC1` (stereo not given), for which the inhibition is 0.54% (inactive).
Take `O=C1/C(=C/c2cccs2)CCC1C1CCCC1` (stereo not given): the inhibition is -9.7% (inactive).
Consider `O=C(NCc1cccnc1)c1cn(-c2ccccc2)nc1-c1cccs1`, for which the inhibition is 1.01% (inactive).
As for `COc1ccccc1NC(=O)/C=C/C(N)=O`, the figure is 59.7% (active).
The value for `O=C(COC(=O)c1n[nH]c2ccccc12)NCc1ccccc1` was 3.11% (inactive).
